Compounds without any hit were thinned out: in the full panel of roughly 79,000, 15% have a hit. A number with no mark means an inactive call. Active and inactive are the calls of the source. Cut-off read from the data, not from the text of the source: active = growth inhibition above about 70%; inactive = the rest. *1 amine or outer side, *2 acyl side, *3 side chain or, on linkers, in order; H or OH if unused. Where a SMILES comes first, the peptide text is derived from it. [ ]: non-standard residue; d: D form. The star is where a group is joined. X17 = CC(=O)N(C)SCC(N[*:1])C(=O)[*:2]; Fmoc = O=C(OCC1c2ccccc2-c2ccccc21)*; For = O=C*

The nature of assay [1]: NCI Yeast Anticancer Drug Screen. Data for the rad50 strain (AID 155).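 Note: 0% = growth of vehicle-only cultures of the same strain.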 The settings on record: S. cerevisiae rad50 strain growth inhibition; at 50.0 µM; hits give high values. The gist of the method:
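Cells are treated with compound, grown, and their growth is then scored against vehicle-only cultures of the same repair-deficient yeast strain.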

Assay [2] can be described thus: NCI Yeast Anticancer Drug Screen. Data for the mec2-1 strain (AID 157). Conditions: S. cerevisiae mec2-1 strain, at 50.0 µM, hits give high values. The gist of the method: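 Readout is yeast growth inhibition, normalised to vehicle-treated controls, in the mec2-1 strain exposed to compound.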
Assay [3] is described as follows: NCI Yeast Anticancer Drug Screen. Data for the sgs1 mgt1 strain (AID 161).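 Note: 0% = growth of cultures given vehicle only.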 Conditions: S. cerevisiae sgs1 mgt1 strain, at 50.0 µM, hits give high values. A digest of the protocol: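 Yeast cells carrying a defined DNA-repair defect were exposed to test compounds. Growth inhibition was measured relative to vehicle-treated controls.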
The nature of assay [4]: NCI Yeast Anticancer Drug Screen. Data for the cln2 rad14 strain (AID 165).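 Note: 0% = growth equal to vehicle treated cultures.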 Conditions: S. cerevisiae cln2 rad14 strain, at 50.0 µM, hits give high values. A digest of the protocol: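 Relative to vehicle controls, growth inhibition of compound-treated cln2 rad14 yeast was recorded.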
Assay [5] in a line: NCI Yeast Anticancer Drug Screen. Data for the bub3 strain (AID 167). Conditions: S. cerevisiae bub3 mutant strain, at 50.0 µM, hits give high values. The gist of the method:
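Part of a panel of yeast mutants defective in DNA damage repair or cell cycle regulation. Each strain is grown with compound, and inhibition is calculated relative to solvent-treated cultures.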

Assay [6] in a line: NCI Yeast Anticancer Drug Screen. Data for the mlh1 rad18 strain (AID 175). The settings on record: S. cerevisiae mlh1 rad18 strain growth inhibition; at 50.0 µM; hits give high values. A digest of the protocol: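 Test agents were incubated with a yeast strain of defined genotype (DNA damage repair defect). Inhibition of growth was derived by comparison with vehicle-exposed cultures.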

Turning to `CCN(CC)CCOC(=O)c1ccc(NC(=O)OCCC(C)(C)CCOC(=O)Nc2ccc(C(=O)OCCN(CC)CC)cc2)cc1`, the growth inhibition in assay [1] is 6.85%; in assay [2], -18.4%; in assay [3], -9.25%; in assay [4], -23.6%; in assay [5], 8.25%; in assay [6], 16.2%.
As for `COC1=CC(=C(c2ccc(O)c(OC)c2)c2ccc(O)c(OC)c2)C=CC1=O`, the growth inhibition was -2.75% in assay [1]; -6.95% in assay [2]; -2.55% in assay [3]; 4.4% in assay [4]; -22.4% in assay [5]; -31.9% in assay [6].
On to `CC(C)(C)NC(=O)Oc1ccc2ccccc2c1`, for which the growth inhibition is 1.75% in assay [1]; -14.6% in assay [2]; -6% in assay [3]; -84.9% in assay [4]; 10.3% in assay [5]; -15.7% in assay [6].
As for `O=C(O)C(CCS)(c1ccccc1)c1ccccc1`, the growth inhibition in assay [1] was 17.2%; in assay [2], -5.7%; in assay [3] it was 0.3%; in assay [4], 20.2%; in assay [5] it was 2.15%; in assay [6], 2%.
Consider `CC(=O)OCCCC(=O)Nc1cc([N+](=O)[O-])ccc1OCc1ccccc1`, for which the growth inhibition in assay [1] is 12.4%; in assay [2] it was -3.35%; in assay [3] it was 3.45%; in assay [4] it was -6.35%; in assay [5], 5.7%; in assay [6], 8.45%.
For the molecule `COc1ccc(C2=C(Cl)c3cc(OC)c(OC)cc3C2=O)cc1OC`, the growth inhibition was 0.75% in assay [1]; -7.1% in assay [2]; -7.05% in assay [3]; -18.9% in assay [4]; -9.85% in assay [5]; 2.4% in assay [6].
Regarding `O=[N+]([O-])c1ccc(SCN(CSc2ccc([N+](=O)[O-])cc2)Cc2ccccc2)cc1`, the growth inhibition in assay [1] was -6.35%; in assay [2], -6.85%; in assay [3], -1.2%; in assay [4] it was -17.4%; in assay [5], 4.65%; in assay [6], -7%.
Regarding `NC(=O)c1ccc(I)cc1`, the growth inhibition was 1.75% in assay [1]; 9.3% in assay [2]; 4% in assay [3]; -30.1% in assay [4]; -37% in assay [5]; 8.25% in assay [6].
On to `Clc1ccccc1C(Nc1ncccn1)Nc1ncccn1`, for which the growth inhibition is 11.1% in assay [1]; 15% in assay [2]; -8.05% in assay [3]; -0.25% in assay [4]; 41% in assay [5]; 13.1% in assay [6].
As to `COc1cc(C2c3cc4c(cc3OC(NNC(N)=O)C2C)OCO4)cc(OC)c1OC` (stereo not given), the growth inhibition in assay [1] was -4.1%; in assay [2] it was 6.4%; in assay [3], 6.7%; in assay [4], -19.6%; in assay [5] it was 11.5%; in assay [6], 10.4%.
In the case of `CC(=O)N(C)SCC(NC(=O)C(Cc1ccccc1)NC(=O)OCC1c2ccccc2-c2ccccc21)C(=O)NC(Cc1ccccc1)C(=O)NC(Cc1cn(C=O)c2ccccc12)C(=O)NC(CCCCNC(=O)OCC1c2ccccc2-c2ccccc21)C(=O)NC(C(=O)NC(CSN(C)C(C)=O)C(=O)NC(C(N)=O)C(C)O)C(C)O` (stereo not given) (Fmoc-F[X17]FW(For)K(Fmoc)T[X17]T-NH2; configuration not given here), the growth inhibition in assay [1] is 86.7% (active); in assay [2], 81.3% (active); in assay [3], 65.1%; in assay [4], 82.2% (active); in assay [5], 82.2% (active); in assay [6] it was 84% (active).
Regarding `CC(C)CSC(SCC(C)C)C(O)C(O)C(O)CO` (stereo not given), the growth inhibition in assay [1] was -6.85%; in assay [2], 3%; in assay [3] it was 5.4%; in assay [4], -35.2%; in assay [5], 10.2%; in assay [6], 6%.
Turning to `CSC(C(OC(C)=O)C(OC(C)=O)C(OC(C)=O)C(COC(C)=O)OC(C)=O)n1cnc2c(=S)nc[nH]c21` (stereo not given), the growth inhibition in assay [1] is 26.4%; in assay [2], -12.4%; in assay [3] it was -11.6%; in assay [4], 13.2%; in assay [5], -0.45%; in assay [6] it was 1.95%.
Turning to `COc1ccccc1NC(=O)NC1CCCCC1`, the growth inhibition in assay [1] is -2.8%; in assay [2], -4.65%; in assay [3] it was -8.2%; in assay [4], -88%; in assay [5] it was 5.5%; in assay [6], -15.2%.
As to `O=C1NC(=O)[C@H]2C3C=CC([C@@H]12)[C@@H]1C(=O)NC(=O)[C@H]31`, the growth inhibition was 41.7% in assay [1]; 21.8% in assay [2]; -22.1% in assay [3]; 7.8% in assay [4]; -28.7% in assay [5]; -47.6% in assay [6].
For `CC(=O)Nc1ccc(S(=O)(=O)N=S(C)C)cc1`, the growth inhibition in assay [1] was -10.8%; in assay [2] it was -9.05%; in assay [3], -24.9%; in assay [4], -21.6%; in assay [5], -40%; in assay [6], 13.8%.
Consider `Oc1c(Br)cc(Br)cc1/C=C/NC(=S)NC1CC2CC1C1C=CCC21` (stereo not given), for which the growth inhibition in assay [1] is 28.2%; in assay [2] it was 32.1%; in assay [3] it was 10.6%; in assay [4], -6.15%; in assay [5], 5.15%; in assay [6], 55.9%.
Regarding `CC1=CC(=O)CC(C)(C)C1(O)/C=C/C(C)=C/C(=O)O` (stereo not given), the growth inhibition in assay [1] was -11.6%; in assay [2], -28.5%; in assay [3], -56%; in assay [4], -37%; in assay [5], -41.7%; in assay [6] it was 5.1%.
For the molecule `CN1CCN(C(=O)NC2CCCCC2)CC1`, the growth inhibition was -2.1% in assay [1]; -10.9% in assay [2]; 3.35% in assay [3]; -44.4% in assay [4]; -8.4% in assay [5]; -7.6% in assay [6].
In the case of `Nc1ccc(-c2csc(Nc3ccnc4cc(Cl)ccc34)n2)cc1`, the growth inhibition in assay [1] was -1.75%; in assay [2], -5.4%; in assay [3], 4.25%; in assay [4], -7.85%; in assay [5], 18.9%; in assay [6] it was 7.6%.

The values are drawn from PubChem BioAssay (NCI).
